PHOSPHO1 block = blocks human PHOSPHO1 phosphatase activity. inhibition, % at 13.3 µM. recombinant PHOSPHO1, absorbance phosphatase assay. Q8TCT1. hit rate 1.1% among 290,000; in the data active means inhibition above about 60%
ANO1 block = mouse TMEM16A channel inhibition, primary screen; Q8BHY3; HEK293 TMEM16A/YFP iodide influx fluorescence, ionomycin; normalized B-score (activity score, 25-100; higher = stronger inhibition) at 10 µM; hit rate 1.2% among 310,000; AID 588511;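 active means ratio plate-corrected score three or more library SD toward inhibition, starting fluorescence score within five deviations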;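 further: score derived from kinetic fluorescence span divided by baseline fluorescence per well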
Target sequence (Q8BHY3 whole entry, looked up): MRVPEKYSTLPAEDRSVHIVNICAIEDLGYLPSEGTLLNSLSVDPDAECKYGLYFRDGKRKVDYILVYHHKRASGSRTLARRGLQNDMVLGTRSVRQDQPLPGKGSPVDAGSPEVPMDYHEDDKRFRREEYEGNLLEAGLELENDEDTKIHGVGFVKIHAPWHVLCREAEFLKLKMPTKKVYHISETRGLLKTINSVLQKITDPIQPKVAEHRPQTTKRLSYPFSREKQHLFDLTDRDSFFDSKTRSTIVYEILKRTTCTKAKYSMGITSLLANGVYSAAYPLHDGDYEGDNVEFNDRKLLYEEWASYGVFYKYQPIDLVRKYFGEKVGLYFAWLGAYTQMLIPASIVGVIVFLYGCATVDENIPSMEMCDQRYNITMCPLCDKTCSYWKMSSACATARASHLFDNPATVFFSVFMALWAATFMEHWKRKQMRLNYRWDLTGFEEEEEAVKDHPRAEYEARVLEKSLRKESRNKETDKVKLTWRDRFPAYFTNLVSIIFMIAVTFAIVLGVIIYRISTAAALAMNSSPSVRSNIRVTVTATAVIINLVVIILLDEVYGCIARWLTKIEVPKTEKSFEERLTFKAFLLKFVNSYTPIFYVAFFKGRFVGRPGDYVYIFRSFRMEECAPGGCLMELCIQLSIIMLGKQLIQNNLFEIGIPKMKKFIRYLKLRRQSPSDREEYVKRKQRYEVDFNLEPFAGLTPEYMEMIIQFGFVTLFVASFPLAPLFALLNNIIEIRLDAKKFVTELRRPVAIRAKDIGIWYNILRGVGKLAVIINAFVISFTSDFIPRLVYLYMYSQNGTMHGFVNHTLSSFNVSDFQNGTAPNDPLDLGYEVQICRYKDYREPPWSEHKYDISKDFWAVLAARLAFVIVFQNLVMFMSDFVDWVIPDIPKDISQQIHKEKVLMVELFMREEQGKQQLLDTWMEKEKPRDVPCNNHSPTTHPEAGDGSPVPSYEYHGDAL
CHT allo act = human CHT allosteric activation | CHT-expressing cells, membrane potential dye, choline EC20; active compounds read high; LV-AA mutant CHT in HEK293 cells | B-score at 10 µM | hit rate 0.49% among 310,000;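 active means initial fluorescence not abnormally high and integrated response B-score, plate-corrected, over 3 SD above library mean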
HDAC3 inhib = inhibitors of human histone deacetylase 3; O15379; recombinant HDAC3, fluorogenic peptide/trypsin coupled, fluorescence; hit rate 0.15% among 320,000; inhibition, % at 8.3 µM; AID 2718; in the data active means inhibition above about 26%, passing the limit was not always enough; inconclusive means no clear call, values can overlap the other calls
ANO1 activ = mouse TMEM16A channel activation, primary screen; Q8BHY3; HEK293 TMEM16A/YFP-H148Q/I152L, iodide quench fluorescence; active compounds read low; B-score at 10 µM; hit rate 0.3% among 340,000; AID 623877;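 active means fluorescence-ratio B-score plate-corrected deviation score at least 3 library SD below zero, with starting fluorescence score within 5 deviations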;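 further: channel opened by trigger with iodide after compound preincubation; score built on the fluorescence ratio of max minus min over baseline; more negative score means more quench and so TMEM16A activation or potentiation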
CHT inh = inhibits the human high affinity choline transporter; CHT-expressing cells, membrane potential dye, choline response; active compounds read low; B-score at 10 µM; hit rate 0.86% among 310,000;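 active means B-score over 3 SD under the library average, and starting fluorescence ratio not unusually high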;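 further: choline stimulus applied at its EC90 after an EC20 pre-addition; B-score computed on integrated fluorescence ratio after choline addition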
Active calls of the source: *; i = inactive; ? = inconclusive; · = not tested or not shown. Sampled rows, rich in hits. Any-hit rate of the full collection: about 3.2%.

SMILES | PHOSPHO1 block | ANO1 block | CHT allo act | HDAC3 inhib | ANO1 activ | CHT inh
Fc1ccc(NCc2cccnc2)cc1F | 52.0 | i | i | 2.1 | i | i
S=c1[nH]nc(Nc2ccccc2Cl)s1 | 67.7* | i | i | 16.1 | i | i
CC(C)N(C)Cc1cn(C)nc1-c1ccc(Oc2ccccc2)cc1 | 19.3 | i | i | -7.7 | i | i
N#Cc1c(-c2cccnc2)c2c([nH]c1=S)CCCC2 | 73.5* | i | i | ? | i | i
Cc1nc2nc(N)nn2c(C)c1C/C=C/c1ccccc1 | 44.0 | i | i | 2.9 | -36.6* | i
COc1ccc(F)cc1CN1CCN(C(=O)CCC(=O)Nc2nnc(C3CCCCC3)s2)CC1 | 35.5 | i | i | 2.5 | i | i
C=CCCC(=O)Nc1nc(C)c(-c2csc(Nc3ccccc3OC)n2)s1 | 76.8* | i | i | 8.4 | i | i
COc1ccc(-c2c[n+]3c(n2-c2ccccc2)SCC3)cc1 | 31.6 | i | i | -8.0 | i | i
CC(C)[C@H](NC(=O)C1CCN(S(=O)(=O)c2ccc(F)cc2)CC1)C(=O)N1CCCC1 | 31.5 | i | i | 1.0 | i | i
O=c1oc2ccccc2c(Nc2cc3ccccc3cc2O)c1[N+](=O)[O-] | 11.7 | 100* | i | 5.8 | i | i
COc1ccc(OCC(=O)c2c(O)c3ccccc3oc2=O)cc1 | -35.4 | i | i | 0.1 | i | i
O=C(CSc1nnc(Cn2nnc3ccccc32)o1)N(Cc1ccc(F)cc1)c1ccccc1 | 0.0 | 25* | i | -3.2 | i | i
Cc1ccc(NC(=S)C2=C(O)c3sccc3N(C)S2(=O)=O)cc1 | 75.5* | i | i | 10.2 | i | i
CN(Cc1ccccc1)C(=O)c1ccc(NC(=O)Cc2ccc(NC(=O)C3CCN(C(=O)C4CCCCC4)CC3)cc2)cc1 | · | · | · | · | i | ·
Cc1cc(SCC(=O)c2ccccc2)nc(=O)[nH]1 | 29.8 | i | i | 45.1* | i | i
CCN(CC)S(=O)(=O)c1ccc(/C=C/C(=O)Nc2ccc(Br)cc2F)cc1 | -6.8 | 100* | i | 4.5 | i | i
CC(C)C[C@H](NC(=O)c1nc[nH]c1C(=O)NCc1ccc(CNC(=O)OC(C)(C)C)cc1)C(=O)OC(C)(C)C | -24.2 | i | i | 35.3* | i | i

Screens from PubChem BioAssay.
